TIM10 inh = growth inhibitors of isogenic TIM10 control yeast, primary screen, counter-screen for tim10-1 yeast inhibitor project, luminescence, uHTS. S. cerevisiae TIM10 strain growth, BacTiter-Glo luminescence, 24 h. inhibition, % at 10 µM. 1.4% of 330,000 active. AID 463195, 2010;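 active = inhibition of 40% or more at the single tested concentration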;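 note: wild-type TIM10 isogenic control strain grown at permissive 25 °C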
NLRP3 yeast inh = NALP3 inflammasome inhibitors in reconstituted yeast, primary screen, luminescence, uHTS; 0.39% of 330,000 active; AID 2825, 2010; Yeast reconstituted NLRP3/ASC/caspase-1, beta-gal luminescence, 24 h; inhibition, % at 10 µM;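 active = inhibition of 50% or more; inactive = inhibition below 50%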
tim23-1 inh = growth inhibitors of tim23-1 mutant yeast, primary screen, luminescence, uHTS; inhibition, % at 20 µM; 1.3% of 330,000 active; S. cerevisiae tim23-1 growth, BacTiter-Glo luminescence, 24 h; AID 463212, 2010;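 active = growth inhibition of the mutant yeast at or above 50%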;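 note: temperature-sensitive mutant grown at 25 °C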
SKKanGAS inh = S. pyogenes SKKanGAS growth inhibitors in kanamycin, primary screen, streptokinase expression inhibitor project, SKKanGAS strain, BacTiter-Glo luminescence. 6 h. inhibition, % at 7.5 µM. 1.3% of 300,000 active. AID 1662, 2009;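 active = mean replicate score, as percent of positive control median, at least 50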;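 note: strain carries kanamycin resistance gene driven by streptokinase promoter and grows in 40 µg/ml kanamycin; loss of luminescence reflects streptokinase promoter inhibition or plain growth inhibition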
PfHsp90 yeast 2 = growth inhibition of PfHsp90-expressing yeast, primary screen, antimalarial PfHsp90 inhibitor project, S. cerevisiae, BacTiter-Glo luminescence, single point, set 2; BacTiter-Glo ATP, 48 h; yeast lacking PDR1 and PDR3 efflux regulators; inhibition, % at 9.4 µM; 0.32% of 310,000 active;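 active = every replicate shows inhibition above about 80%, whatever the replicate mean, limit read from the data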
tim10-1 inh = growth inhibitors of tim10-1 mutant yeast, primary screen, luminescence, uHTS. inhibition, % at 20 µM. 2.2% of 330,000 active. S. cerevisiae tim10-1 ts strain growth, BacTiter-Glo, 24 h. AID 463190, 2010;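 active = inhibition of at least 40%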;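 note: mutant grown at 25 °C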
tim10 confirm = growth inhibitors of wild-type TIM10 yeast, confirmation, counter-screen for tim10-1 synthetic lethality project, single concentration, luminescence, S. cerevisiae; AID 463215, 2010; inhibition, % at 10 µM; S. cerevisiae tim10 strain growth, BacTiter-Glo luminescence, 24 h; 63% of 4,600 active; shares compounds with TIM10 inh;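 active = inhibition of yeast growth at or above a set limit in either of two replicates at 10 µM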; note: this counterscreen used the strain with wild-type TIM10
tim23-1 conf = tim23-1 mutant yeast growth inhibitors, confirmation, luminescence, single concentration; shares compounds with tim23-1 inh; S. cerevisiae tim23-1 growth, BacTiter-Glo luminescence, 24 h; 83% of 4,400 active; AID 463218, 2010; inhibition, % at 20 µM;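 active = inhibition above about 39% in either of two replicate wells at 20 µM, limit read from the data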;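 note: temperature-sensitive tim23-1 mutant grown at 25 °C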
A number is an active result; . = inactive; / = no result given. Rows were chosen to be rich in hits. Some 4.6% of all compounds tested hit in one or more screens of this group.

SMILES	TIM10 inh	NLRP3 yeast inh	tim23-1 inh	SKKanGAS inh	PfHsp90 yeast 2	tim10-1 inh	tim10 confirm	tim23-1 conf
COc1ccccc1C1CCN(c2cc(O)ccc2[N+](=O)[O-])CC1	48	.	60	.	.	.	43	60
CC(=O)Nc1ccccc1C(=O)C(=O)NCCc1ccccc1	.	.	.	.	/	.	/	/
CCN(CC)c1ccc(/C=N/NC(=S)NCc2ccccc2)cc1	44	.	.	.	.	.	.	/
Cc1cccc(C)c1NC(=O)CNC(=O)Cn1nc(C)c(C)c(C#N)c1=O	.	.	.	.	/	.	/	/
O=C(NC(=S)Nc1ccc(O)cc1)C1CCCC1	44	.	54	/	.	.	33	54
COc1ccc(C(=O)C2CCCN(C(=O)Cc3c(C)noc3C)C2)cc1OC (stereo not given)	.	.	.	.	.	.	/	/
CCC(C(=O)Nc1cccc(C(F)(F)F)c1)c1ccccc1 (stereo not given)	40	.	.	.	.	.	47	/
CC(C(=O)NCC1CCCCC1)N1CCc2ccccc2C1 (stereo not given)	.	.	.	.	.	.	/	/
CCN(C(=O)COC(=O)C1CC1)c1c(N)n(Cc2ccccc2)c(=O)[nH]c1=O	.	.	.	/	.	.	/	/
N/C(=N\O)c1ccc(N2CCN(c3ncccc3C(F)(F)F)CC2)nc1	.	.	.	.	.	.	/	/
CC(=O)C1=C(C)N(Cc2ccccc2)C(=O)N[C@H]1c1cccc(C(F)(F)F)c1	.	.	.	.	.	.	/	/
COc1ccccc1N1CC(C)(C)C(=O)N(C(=O)c2ccc(Cl)cc2)C1=S	45	.	51	.	.	.	54	52
Cn1cc2cc([N+](=O)[O-])ccc2n1	.	.	.	.	.	.	/	/
CC(CN1CCOCC1)OC(=O)c1ccc2c(c1)OCCO2 (stereo not given)	41	.	72	.	.	.	.	47
Cc1ccc(NC(=O)c2nc[nH]c2C(=O)N[C@H](C)c2ccccc2)cc1	.	.	.	/	/	.	/	/
CC(c1ccco1)N(C(=O)c1ccccc1NS(=O)(=O)c1ccc(Cl)cc1)c1ccccn1 (stereo not given)	44.7	.	.	.	.	.	40.6	/
CC1CCc2cc(F)cc3c(O)c(C(=O)NCc4ccco4)c(=O)n1c23 (stereo not given)	49	.	55	.	.	.	.	51
O=C(Nc1cccc(-c2csc(Nc3ccccc3)n2)c1)c1ccccc1	48	.	54	.	.	.	44	46
CC(=O)Nc1ccc(/C=C2\CCc3ccccc3C2=O)cc1	41	.	61	.	.	.	36	46
CC(C)C[C@H](NC(=O)N1CC(=O)Nc2ccccc21)C(=O)N1CCC(C(=O)O)CC1	.	.	.	.	.	.	/	/
Clc1ccc(Cn2ccc(-c3ccc4c(c3)OCO4)n2)cc1Cl	40	.	.	.	/	.	40	/
O=C(Nc1ccc(C(=O)N2CCCC2)cc1)C1CCC1	/	/	/	/	.	/	/	/
Cc1ccc(C)c(OCCC(=O)Nc2ccc3c(c2)OCO3)c1	.	.	.	/	/	.	/	/
CN1CCN(C(=S)NC(=O)/C=C/c2cccs2)CC1	.	.	.	.	.	.	/	/
COc1cc(NC(=O)Cc2ccc(S(=O)(=O)N3CCOCC3)s2)c(OC)cc1Cl	.	.	.	.	.	.	/	/
SMILES	TIM10 inh	NLRP3 yeast inh	tim23-1 inh	SKKanGAS inh	PfHsp90 yeast 2	tim10-1 inh	tim10 confirm	tim23-1 conf
CC(=O)n1cc(C(C[N+](=O)[O-])SCCN)c2ccccc21 (stereo not given)	91	.	89	.	/	.	92	.
CC(C)(C)NC(=S)NC(=O)C12CC3CCC(CC(C3)C1)C2	45	.	50	.	.	.	.	59
CCCOc1ccc(C2C(C(=O)c3cc4ccccc4o3)=C(O)C(=O)N2c2cc(C)on2)cc1 (stereo not given)	.	.	.	.	.	.	/	/
NC(=S)N/N=C/c1ccccc1	.	.	.	.	.	.	/	/
CC(C)(C)c1cc(C(=O)N/N=C/c2ccccc2O)n(-c2ccccc2)n1	59	.	59	73	.	.	.	56
COc1ccc(NC(=O)CCCc2ccccc2)cc1OC	.	.	.	.	.	.	/	/
COc1ccc(-n2c(NN)nc3sc4c(c3c2=O)CCCC4)cc1	49	.	70	.	/	.	.	62
Cc1ccc(C(C[N+](=O)[O-])Sc2ccc(N)cc2)cc1 (stereo not given)	56	.	75	.	107	.	51	90
Cc1cccc(C(=O)Oc2ccc(/C=N/O)cc2)c1	42	.	62	.	.	.	32	50
c1cnc2ccc3ncccc3c2c1	.	.	.	.	.	.	/	/
CCOC(=O)C1=C(COC(=O)c2nc(Cl)ccc2Cl)NC(=O)NC1C (stereo not given)	.	.	.	/	.	.	/	/
COc1ccc(O)c(-c2cc(-c3ccccc3Cl)[nH]n2)c1	50	.	81	59	.	.	57	72
Cc1ccc(CN2CCN(C(=O)CC(C)C)CC2)cc1	.	.	.	.	.	.	/	/
Cc1cc(C)c2c(n1)sc1c(N3CCCCC3)ncnc12	.	.	.	.	.	.	/	/
Cc1cccc(/C(N)=N/OC(=O)c2ccc(F)cc2)c1	73	.	70	.	.	.	80	45
Cc1cc(C(=O)OC(C(=O)Nc2ccc(C)c(Cl)c2)c2ccccc2)c(C)o1 (stereo not given)	/	/	/	.	.	/	/	/
CCC(C)c1ccccc1NC(=S)NC(=O)c1ccco1 (stereo not given)	41	.	54	.	.	.	.	.
O=C(Nc1ccc(N2CCOCC2)nc1)c1cccs1	55	.	50	.	.	.	43	68
CC(=O)Nc1ccccc1-c1ccc(C)o1	.	.	.	.	.	.	/	/
C#CCOCCOCCOCCNc1nc(N2CCN(C(=O)[C@H](Cc3ccc(O)cc3)n3cc(CCO)nn3)CC2)nc(N2CCN(C(=O)[C@H](Cc3ccc(O)cc3)n3cc(CCO)nn3)CC2)n1	.	.	.	.	/	.	/	/
COc1ccc2c(C(=O)CCl)c[nH]c2c1	43	.	53	.	.	.	.	51
CNc1ncc(C(=O)c2ccc(Cl)c(Cl)c2)s1	55	.	.	.	.	.	.	/

Screening results as filed in PubChem BioAssay.
